The values that follow come from PMC4336329 (PLoS ONE, 2015).

Each structure is given as a SMILES string. The whole screen tested about 310,000 compounds, of which about 14,000 (4.5%) showed an effect of 50% or more. The effect is printed as a negative number. The full list was thinned out, with strong results kept by preference.
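Also: peak tail current of the secondary pulse compared with the same well before compound.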

human ether-à-go-go-related gene (hERG) potassium channel, sequence (Q12809 whole entry, looked up): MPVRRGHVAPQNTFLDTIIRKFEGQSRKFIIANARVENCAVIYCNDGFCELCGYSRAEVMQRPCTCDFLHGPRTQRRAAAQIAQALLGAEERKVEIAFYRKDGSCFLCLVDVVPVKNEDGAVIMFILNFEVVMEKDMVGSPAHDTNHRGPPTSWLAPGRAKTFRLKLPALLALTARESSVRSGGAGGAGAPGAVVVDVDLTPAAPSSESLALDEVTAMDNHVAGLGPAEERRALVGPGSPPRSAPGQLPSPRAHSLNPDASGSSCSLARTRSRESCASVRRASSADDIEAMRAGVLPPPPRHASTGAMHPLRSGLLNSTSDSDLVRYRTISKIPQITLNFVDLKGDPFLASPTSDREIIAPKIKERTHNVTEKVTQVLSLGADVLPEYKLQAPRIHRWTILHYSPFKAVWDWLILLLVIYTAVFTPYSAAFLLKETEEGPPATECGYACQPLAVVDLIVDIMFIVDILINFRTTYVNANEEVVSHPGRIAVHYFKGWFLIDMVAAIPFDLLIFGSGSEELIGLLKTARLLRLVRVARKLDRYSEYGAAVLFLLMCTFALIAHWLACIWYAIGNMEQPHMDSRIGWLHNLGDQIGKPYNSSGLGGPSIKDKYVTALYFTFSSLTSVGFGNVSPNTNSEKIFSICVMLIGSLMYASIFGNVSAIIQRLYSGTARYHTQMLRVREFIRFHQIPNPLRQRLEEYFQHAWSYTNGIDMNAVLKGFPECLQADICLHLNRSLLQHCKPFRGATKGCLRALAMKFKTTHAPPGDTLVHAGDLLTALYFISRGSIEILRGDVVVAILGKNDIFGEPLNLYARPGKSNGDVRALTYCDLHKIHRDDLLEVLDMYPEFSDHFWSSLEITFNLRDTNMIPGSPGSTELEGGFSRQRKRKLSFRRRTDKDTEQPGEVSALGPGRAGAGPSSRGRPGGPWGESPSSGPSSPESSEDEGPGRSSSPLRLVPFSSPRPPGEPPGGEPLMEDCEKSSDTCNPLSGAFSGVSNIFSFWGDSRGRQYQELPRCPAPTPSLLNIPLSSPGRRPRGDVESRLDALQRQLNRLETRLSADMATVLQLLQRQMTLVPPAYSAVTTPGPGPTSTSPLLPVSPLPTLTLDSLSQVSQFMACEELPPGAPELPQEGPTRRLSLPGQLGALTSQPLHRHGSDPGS

This assay concerns the target human ether-à-go-go-related gene (hERG) potassium channel (human, UniProt Q12809). The assay can be described thus: primary screen, population patch clamp on CHO cells stably expressing hERG; higher = less effect of the substance.
In the case of `COc1ccccc1-n1cnc2c(c1=O)c1nc3ccccc3nc1n2-c1ccc(C)cc1`, the “hERG current change (%, negative = inhibition) at 10uM” value was found to be -19.7%.
`O=C(Nc1ccccn1)c1cccc(S(=O)(=O)N2CCOCC2)c1`: the “hERG current change (%, negative = inhibition) at 10uM” value came out at -6.45%.
With `O=C(COc1ccccc1)N1CCN(Cc2c[nH]c3ccccc23)CC1` the figure was -47.4%.
With `O=C(c1cc(-c2ccc(Cl)cc2Cl)on1)N1CCN(C(=O)c2ccco2)CC1` the figure was -70.2%; with `CCOC(=O)c1cc(-c2ccccc2)nn1CC1CC(c2cccc([N+](=O)[O-])c2)=NO1` (stereo not drawn), -24.2%.
With `CCOc1ccccc1C1C(C#N)=C(N)Oc2cc(N)ccc21` (stereo not drawn) the figure was -5.58%.
Consider `CC(C)c1nc(CNC(=O)C2CCC(=O)N(CCc3ccc(Cl)cc3)C2)no1` (stereo not drawn), for which the “hERG current change (%, negative = inhibition) at 10uM” value was -27.6%.
With `C/C(=N\NC(=O)c1[nH]c2c([N+](=O)[O-])cc(C)cc2c1-c1ccccc1)c1cccnc1` the figure was 6.67%; with `CCOC(=O)N1CCN(C(=O)COC(=O)C2CCN(S(=O)(=O)c3c(C)c(C)cc(C)c3C)CC2)CC1`, -51.9%; with `COc1ccc(C=C(c2nc3ccccc3s2)c2nc3ccccc3s2)cc1O`, 3.94%.
To `COc1ccc(C(=O)c2sc3nc(-c4ccccc4)ccc3c2N)cc1OC` belongs 18.1%.
`O=[N+]([O-])c1ccc(N2CCCCC2)cn1`: the “hERG current change (%, negative = inhibition) at 10uM” value was 8.92%.
As to `Cc1cc(OCC(=O)c2ccc(C(F)(F)F)cc2)n2cnnc2n1`, the “hERG current change (%, negative = inhibition) at 10uM” value is 5.8%.
In the case of `CN(CC#CCC(c1ccccc1)c1ccccc1)C(C)(C)C.Cl`, the “hERG current change (%, negative = inhibition) at 10uM” value was -83.3%.
As for `O=C(N/N=C\c1ccc(F)cc1)c1cc(OCC(F)(F)F)ccc1OCC(F)(F)F`, the “hERG current change (%, negative = inhibition) at 10uM” value is listed as -21%.
With `COc1cc(CCN2C(=O)c3cccc4cccc(c34)C2=O)c(S(=O)(=O)NCCO)cc1OC` the figure was -23.8%.
With `CCOc1ccc(CNC(=O)C(=O)c2cn(CC(=O)N3CCOCC3)c3ccccc23)cc1OC` the figure was 17.1%; with `COC(=O)c1[nH]c2cccc(C)c2c1NC(=O)CN1CCN(C(=O)c2ccco2)CC1`, -16.9%; with `COc1cc(C(=O)N2CCN(C3CCCCC3)CC2)cc(OC)c1OC.O=C(O)C(=O)O`, 2.07%.
On to `O=C(Nc1ccc(Br)cc1)NC1CCCCCCC1`, for which the “hERG current change (%, negative = inhibition) at 10uM” value is on record as 2.29%.
Take `CCOC(=O)Nc1cccc2ccccc12`: the “hERG current change (%, negative = inhibition) at 10uM” value was 1.14%.
With `CN1CCN(C(=S)Nc2ccc([N+](=O)[O-])cc2)CC1` the figure was -23.1%; with `O=C(N/N=C/C(Br)=C/c1ccccc1)C1CC1`, 32.2%.
With `CCCn1nnnc1NC(=O)COc1ccc(CC)cc1` the figure was -3.02%; with `CCOC(=O)[C@H]1[C@H]2COc3ccc(Cl)cc3[C@@H]2N2C(=O)CN(Cc3ccc(Cl)cc3)C(=O)[C@@]12C`, 2.8%.
`CC(=O)N1CCc2c(sc(NC(=O)C3COc4ccccc4O3)c2C(N)=O)C1` (stereo not drawn): the “hERG current change (%, negative = inhibition) at 10uM” value is -20%.
To `O=[N+]([O-])c1ccc(SCCc2ccccn2)cc1` belongs -44.3%.
`Cc1cc[n+](CC(=O)c2ccc(NC(=O)c3ccccc3)cc2)c2ccccc12.[Br-]`: the “hERG current change (%, negative = inhibition) at 10uM” value was 7.1%.
As for `O=C(N/N=C/c1cccc([N+](=O)[O-])c1)C1COc2ccccc2O1` (stereo not drawn), the “hERG current change (%, negative = inhibition) at 10uM” value is recorded as -29.1%.
As to `C=CCS(=O)(=O)N1CCCC(N(C)CCc2ccc(OC)c(OC)c2)C1` (stereo not drawn), the “hERG current change (%, negative = inhibition) at 10uM” value is recorded as -16.1%.
Consider `CN(CCOc1ccc(Cl)cc1)C(=O)c1ccc(S(=O)(=O)N2CCOCC2)cc1`, for which the “hERG current change (%, negative = inhibition) at 10uM” value was -74.9%.
Consider `COc1ccc(C2(c3ccc(OC)cc3)NC(=O)N(CC(=O)Nc3ccccc3)C2=O)cc1`, for which the “hERG current change (%, negative = inhibition) at 10uM” value is on record as 28.6%.
To `O=C(Nc1ccc2c(c1)CCC2)Nc1ccc2c(c1)OCO2` belongs 6.88%.
As for `COCCCn1cc(C(=O)c2cc(OC)ccc2OCC(=O)N2CCCCC2C)cc(C#N)c1=O` (stereo not drawn), the “hERG current change (%, negative = inhibition) at 10uM” value is on record as -22.9%.
Take `O=C(COc1ccccc1)N1CCCCCCC1`: the “hERG current change (%, negative = inhibition) at 10uM” value was 3.25%.
As for `CC(C(=O)N1CCc2ccccc21)N(C)CC(=O)Nc1ccc(F)cc1` (stereo not drawn), the “hERG current change (%, negative = inhibition) at 10uM” value is on record as -47.9%.
To `Cc1ccccc1OCc1nnc(SCC(=O)O)n1-c1cccc(Cl)c1` belongs 5.63%; to `Cc1cccc(C(=O)NC(=S)NNC(=O)Cc2ccccc2)c1`, 3.66%.
With `O=C(N/C(=C\c1ccc([N+](=O)[O-])cc1)C(=O)N1CCCCC1)c1ccc(Br)o1`, the “hERG current change (%, negative = inhibition) at 10uM” value is recorded as -72%.
With `COc1ccc(C2c3[nH]c4ccccc4c3CCN2Cc2cccn2-c2ncccn2)cc1C` (stereo not drawn) the figure was -52%; with `COc1ccc(C2/C(=C(/O)c3ccc(C)cc3)C(=O)C(=O)N2CC2CCCO2)cc1OC` (stereo not drawn), 20.8%; with `CCOc1ccc(NC(=O)c2c3c(nc4ccccc24)CCC3)cc1`, 8.95%.
`CN1CCN(c2ccccc2NC(=O)c2ccc(-c3ccc(Cl)cc3Cl)o2)CC1`: the “hERG current change (%, negative = inhibition) at 10uM” value worked out at -3.82%.
As for `Cc1cc(=O)n(C)c(=O)n1CCCCOc1ccc([N+](=O)[O-])cc1`, the “hERG current change (%, negative = inhibition) at 10uM” value was -68.9%.
In the case of `COc1ccc(S(=O)(=O)NCc2ccccn2)cc1NC(=O)c1ccccc1`, the “hERG current change (%, negative = inhibition) at 10uM” value is 8.45%.
